# Assay results: publication PMC12820563, “FoxP3 forms a head-to-head dimer in vivo and stabilizes its multimerization on adjacent microsatellites”
# Over roughly 16,000 sequences, “rpm ratio (pull-down/input)” has its median near 0.5; the highest 2% begin near 5.5. For the sample, the highest values were picked, then their nearest neighbours and some sequences at random.
# Target: T1, MBP-FoxP3dN (Mus musculus, UniProt Q99JB6 188-423)
# T1 sequence: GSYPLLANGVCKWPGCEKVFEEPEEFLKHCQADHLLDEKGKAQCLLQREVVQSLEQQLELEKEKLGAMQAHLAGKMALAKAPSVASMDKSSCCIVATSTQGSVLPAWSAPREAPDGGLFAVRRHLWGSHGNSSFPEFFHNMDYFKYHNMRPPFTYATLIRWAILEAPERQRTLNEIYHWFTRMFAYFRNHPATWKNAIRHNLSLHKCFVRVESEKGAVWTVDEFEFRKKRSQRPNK
# Assay: PD-seq (MBP pull-down with sequencing); 20 mM Tris-HCl pH 7.5, 100 mM NaCl, 1.5 mM MgCl2, 0.4 uM protein, 0.1 uM dsDNA library, 30 min, room temperature, amylose pull-down; high values mean tight binding
# Conditions: protein: recombinant; tags: His6-MBP; chain copies: 2; dsDNA, one strand shown
# Method in brief: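 Binding is given as reads-per-million enrichment, pull-down over input, with replicates pooled. The bait was an N-terminus-lacking mouse FoxP3 or FoxP1 fragment with a His6-MBP tag, expressed in E. coli and used at 0.4 µM with 0.1 µM Klenow-filled degenerate double-stranded DNA library for 30 min at room temperature in Tris pH 7.5 buffer with NaCl and MgCl2. Amylose resin pull-down with three washes was followed by proteinase K release, PCR barcoding and Illumina sequencing.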
row,Sequence,binding signal
1,GATGATTGTTCTCCCAGCTGATGAATTGGTTGTGTCGAGTAAACAAATTTTCCTAATCTTTCTGTTCAAGCGCCATCTAC,5.42 RPM ratio (pull-down/input)
2,GATGATTGTTCTCCCAGCTGATGAATTGCTGCACTCGAGTAAACAAATTTTCCTAATCTTTCTGTTCAAGCGCCATCTAC,1.03 RPM ratio (pull-down/input)
3,GATGATTGTTCTCCCAGCTGATGAATTAGCTGTCTCGAGTAAACAAATTTTCCTAATCTTTCTGTTCAAGCGCCATCTAC,2.44 RPM ratio (pull-down/input)
4,GATGATTGTTCTCCCAGCTGATGAATTGTGCCTTTCGAGTAAACAAATTTTCCTAATCTTTCTGTTCAAGCGCCATCTAC,6.1 RPM ratio (pull-down/input)
5,GATGATTGTTCTCCCAGCTGATGAATTATTGTGTTCGAGTAAACAAATTTTCCTAATCTTTCTGTTCAAGCGCCATCTAC,2.16 RPM ratio (pull-down/input)
6,GATGATTGTTCTCCCAGCTGATGAATTCGCCGCATCGAGTAAACAAATTTTCCTAATCTTTCTGTTCAAGCGCCATCTAC,0.966 RPM ratio (pull-down/input)
7,GATGATTGTTCTCCCAGCTGATGAATTGTGCCTGTCGAGTAAACAAATTTTCCTAATCTTTCTGTTCAAGCGCCATCTAC,6.42 RPM ratio (pull-down/input)
8,GATGATTGTTCTCCCAGCTGATGAATTTTTGTAGTCGAGTAAACAAATTTTCCTAATCTTTCTGTTCAAGCGCCATCTAC,0.53 RPM ratio (pull-down/input)
9,GATGATTGTTCTCCCAGCTGATGAATTGATGCAATCGAGTAAACAAATTTTCCTAATCTTTCTGTTCAAGCGCCATCTAC,5.86 RPM ratio (pull-down/input)
10,GATGATTGTTCTCCCAGCTGATGAATTCATTGAATCGAGTAAACAAATTTTCCTAATCTTTCTGTTCAAGCGCCATCTAC,0.267 RPM ratio (pull-down/input)
11,GATGATTGTTCTCCCAGCTGATGAATTTCCGCCTTCGAGTAAACAAATTTTCCTAATCTTTCTGTTCAAGCGCCATCTAC,3.28 RPM ratio (pull-down/input)
12,GATGATTGTTCTCCCAGCTGATGAATTTTGTTCCTCGAGTAAACAAATTTTCCTAATCTTTCTGTTCAAGCGCCATCTAC,1.64 RPM ratio (pull-down/input)
13,GATGATTGTTCTCCCAGCTGATGAATTGTCATCCTCGAGTAAACAAATTTTCCTAATCTTTCTGTTCAAGCGCCATCTAC,0.941 RPM ratio (pull-down/input)
14,GATGATTGTTCTCCCAGCTGATGAATTCAGTTCGTCGAGTAAACAAATTTTCCTAATCTTTCTGTTCAAGCGCCATCTAC,0.758 RPM ratio (pull-down/input)
15,GATGATTGTTCTCCCAGCTGATGAATTCCTTGCATCGAGTAAACAAATTTTCCTAATCTTTCTGTTCAAGCGCCATCTAC,0.828 RPM ratio (pull-down/input)
16,GATGATTGTTCTCCCAGCTGATGAATTTGCTTTATCGAGTAAACAAATTTTCCTAATCTTTCTGTTCAAGCGCCATCTAC,3.94 RPM ratio (pull-down/input)
17,GATGATTGTTCTCCCAGCTGATGAATTCTCCGCCTCGAGTAAACAAATTTTCCTAATCTTTCTGTTCAAGCGCCATCTAC,0.428 RPM ratio (pull-down/input)
18,GATGATTGTTCTCCCAGCTGATGAATTGTTCGCCTCGAGTAAACAAATTTTCCTAATCTTTCTGTTCAAGCGCCATCTAC,0.653 RPM ratio (pull-down/input)
19,GATGATTGTTCTCCCAGCTGATGAATTCCTAACTTCGAGTAAACAAATTTTCCTAATCTTTCTGTTCAAGCGCCATCTAC,0.231 RPM ratio (pull-down/input)
20,GATGATTGTTCTCCCAGCTGATGAATTCAGATGTTCGAGTAAACAAATTTTCCTAATCTTTCTGTTCAAGCGCCATCTAC,1.06 RPM ratio (pull-down/input)

row,Sequence,binding signal
1,GATGATTGTTCTCCCAGCTGATGAATTGCCAAATTCGAGTAAACAAATTTTCCTAATCTTTCTGTTCAAGCGCCATCTAC,0.453 RPM ratio (pull-down/input)
2,GATGATTGTTCTCCCAGCTGATGAATTGTCCGAATCGAGTAAACAAATTTTCCTAATCTTTCTGTTCAAGCGCCATCTAC,0.272 RPM ratio (pull-down/input)
3,GATGATTGTTCTCCCAGCTGATGAATTCCGCATCTCGAGTAAACAAATTTTCCTAATCTTTCTGTTCAAGCGCCATCTAC,6.95 RPM ratio (pull-down/input)
4,GATGATTGTTCTCCCAGCTGATGAATTTCGCAATTCGAGTAAACAAATTTTCCTAATCTTTCTGTTCAAGCGCCATCTAC,4.55 RPM ratio (pull-down/input)
5,GATGATTGTTCTCCCAGCTGATGAATTACACAACTCGAGTAAACAAATTTTCCTAATCTTTCTGTTCAAGCGCCATCTAC,0.854 RPM ratio (pull-down/input)
6,GATGATTGTTCTCCCAGCTGATGAATTAAGTAATTCGAGTAAACAAATTTTCCTAATCTTTCTGTTCAAGCGCCATCTAC,1.05 RPM ratio (pull-down/input)
7,GATGATTGTTCTCCCAGCTGATGAATTTTTGACATCGAGTAAACAAATTTTCCTAATCTTTCTGTTCAAGCGCCATCTAC,0.524 RPM ratio (pull-down/input)
8,GATGATTGTTCTCCCAGCTGATGAATTTGCTGTGTCGAGTAAACAAATTTTCCTAATCTTTCTGTTCAAGCGCCATCTAC,6.29 RPM ratio (pull-down/input)
9,GATGATTGTTCTCCCAGCTGATGAATTGTAACCATCGAGTAAACAAATTTTCCTAATCTTTCTGTTCAAGCGCCATCTAC,1.1 RPM ratio (pull-down/input)
10,GATGATTGTTCTCCCAGCTGATGAATTAGCTGCTTCGAGTAAACAAATTTTCCTAATCTTTCTGTTCAAGCGCCATCTAC,0.674 RPM ratio (pull-down/input)
11,GATGATTGTTCTCCCAGCTGATGAATTTGCAGCATCGAGTAAACAAATTTTCCTAATCTTTCTGTTCAAGCGCCATCTAC,1.6 RPM ratio (pull-down/input)
12,GATGATTGTTCTCCCAGCTGATGAATTAGGCAAATCGAGTAAACAAATTTTCCTAATCTTTCTGTTCAAGCGCCATCTAC,0.601 RPM ratio (pull-down/input)
13,GATGATTGTTCTCCCAGCTGATGAATTCGATATTTCGAGTAAACAAATTTTCCTAATCTTTCTGTTCAAGCGCCATCTAC,1.79 RPM ratio (pull-down/input)
14,GATGATTGTTCTCCCAGCTGATGAATTTTTGGCATCGAGTAAACAAATTTTCCTAATCTTTCTGTTCAAGCGCCATCTAC,0.785 RPM ratio (pull-down/input)
15,GATGATTGTTCTCCCAGCTGATGAATTCTTGACTTCGAGTAAACAAATTTTCCTAATCTTTCTGTTCAAGCGCCATCTAC,0.38 RPM ratio (pull-down/input)
16,GATGATTGTTCTCCCAGCTGATGAATTGGGTGTCTCGAGTAAACAAATTTTCCTAATCTTTCTGTTCAAGCGCCATCTAC,1.29 RPM ratio (pull-down/input)
17,GATGATTGTTCTCCCAGCTGATGAATTATGATTATCGAGTAAACAAATTTTCCTAATCTTTCTGTTCAAGCGCCATCTAC,3.53 RPM ratio (pull-down/input)
18,GATGATTGTTCTCCCAGCTGATGAATTGTGCGTGTCGAGTAAACAAATTTTCCTAATCTTTCTGTTCAAGCGCCATCTAC,6.18 RPM ratio (pull-down/input)
19,GATGATTGTTCTCCCAGCTGATGAATTGCTGAATTCGAGTAAACAAATTTTCCTAATCTTTCTGTTCAAGCGCCATCTAC,0.916 RPM ratio (pull-down/input)
20,GATGATTGTTCTCCCAGCTGATGAATTTGCATCCTCGAGTAAACAAATTTTCCTAATCTTTCTGTTCAAGCGCCATCTAC,7.55 RPM ratio (pull-down/input)
